Sfp inh = qHTS Assay for Inhibitors of Bacillus subtilis Sfp phosphopantetheinyl transferase (PPTase) | actives 3.5% (n = 310,000) | Potency, µM, usual class: inhibitors | Biochemical Sfp PPTase activity, qHTS;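 also: the enzyme is Sfp with the accession as filed and its product quenches rhodamine fluorescence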
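Fluorescence-quenching assay: 15 nM Sfp-PPTase preincubated 15 min at room temperature with compound, then 5 uM rhodamine-CoA and 12.5 uM BHQ-2-labelled YbbR peptide added. Fluorescence (ex 525/em 598 nm) read at start and after 30 min; difference gives rate.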
IDH1 R132H inh = qHTS for Inhibitors of mutant isocitrate dehydrogenase 1 (IDH1): qHTS | Isocitrate dehydrogenase [NADP] cytoplasmic (Homo sapiens), O75874 | Potency, µM (series often up to 76.6 µM), usual class: inhibitors | actives 0.093% (n = 390,000) | IDH1-R132H enzyme, NADPH consumption, diaphorase/resazurin fluorescence; also: nearly all actives have a fitted effect of over 65% in size
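IDH1-R132H (0.5 ug/mL dispensed) in pH 7.5 Tris buffer was preincubated 30 min with compound, then given a substrate mix of 0.016 mM NADPH and 2 mM alpha-KG for 80 min at room temperature; remaining NADPH was read by diaphorase/resazurin fluorescence.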
TrxR1 substrate = qHTS Assay for Substrates of Mammalian Selenoprotein Thioredoxin Reductase 1 (TrxR1): qHTS. Thioredoxin reductase 1, cytoplasmic (Rattus norvegicus), O89049. purified TrxR1 substrate turnover, NADPH consumption readout. Potency, µM (doses to about 114 µM). actives 0.01% (n = 390,000). AID 588456, 2011; also: nearly all actives have a fitted effect of over 50% in size
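Rat TrxR1, dispensed at 90 nM, was prereduced with 400 uM NADPH (final) for 5 min at ~22 deg C, then incubated with compound 15 min before 400 uM selenite. A first-read NADPH fluorescence drop versus no-compound background flagged substrates.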
PLK1 PBD block = qHTS for Inhibitors of PLK1-PDB (polo-like kinase 1 - polo-box domain): Primary Screen | Potency, µM, usual class: inhibitors | actives 2.8% (n = 360,000) | AID 720504, 2013 | Serine/threonine-protein kinase PLK1 (Homo sapiens), P53350 | Plk1 PBD binding of FITC phosphopeptide, fluorescence polarization; also: series mostly up to about 57 µM; nearly all actives have a fitted effect of over 65% in size
Target sequence (P53350 whole entry, looked up, the tested form may be a part): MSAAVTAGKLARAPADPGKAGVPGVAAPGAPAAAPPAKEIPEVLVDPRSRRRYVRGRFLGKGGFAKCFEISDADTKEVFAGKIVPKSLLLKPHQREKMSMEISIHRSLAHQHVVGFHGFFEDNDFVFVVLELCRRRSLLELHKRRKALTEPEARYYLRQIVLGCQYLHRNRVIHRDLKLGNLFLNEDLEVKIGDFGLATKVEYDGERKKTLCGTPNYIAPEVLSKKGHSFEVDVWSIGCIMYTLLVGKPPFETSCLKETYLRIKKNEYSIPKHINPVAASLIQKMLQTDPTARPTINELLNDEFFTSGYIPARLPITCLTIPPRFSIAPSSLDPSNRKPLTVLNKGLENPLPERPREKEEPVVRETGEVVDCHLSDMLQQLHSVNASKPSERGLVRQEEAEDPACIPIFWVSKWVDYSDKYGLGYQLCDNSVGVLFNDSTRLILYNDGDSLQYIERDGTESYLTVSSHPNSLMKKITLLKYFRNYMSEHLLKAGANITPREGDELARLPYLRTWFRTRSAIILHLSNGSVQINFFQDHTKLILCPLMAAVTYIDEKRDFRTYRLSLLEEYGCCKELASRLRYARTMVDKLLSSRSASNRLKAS
VDR inh = Inhibitors of the vitamin D receptor (VDR): qHTS | actives 0.93% (n = 400,000) | VDR-SRC2-3 peptide fluorescence polarization, 2 h | AID 504847, 2011 | Potency, µM, most hits filed as inhibitors
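Reagent solutions, kept cold and dark, are dispensed first; compounds are then pinned in at 23 nl, plates briefly spun, and incubated 2 h at ambient temperature. Inhibition of VDR–SRC2-3 peptide binding is read by fluorescence polarization.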
rTrxR1 inhibitor = qHTS Assay for Inhibitors of Mammalian Selenoprotein Thioredoxin Reductase 1 (TrxR1): qHTS | recombinant rTrxR1, NADPH fluorescence consumption, selenite substrate | Potency, µM (series often up to 114 µM), most hits filed as inhibitors | actives 1% (n = 390,000) | AID 588453, 2011; also: nearly all actives have a fitted effect of over 65% in size
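Rat TrxR1 (90 nM in the dispensed reagent) was pre-reduced with 400 uM NADPH for 5 min at room temperature, then incubated with compound for 15 min. After 400 uM selenite was added, NADPH fluorescence (Ex 340/Em 450 nm) was followed for 8 min.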
Each line names hits and unclear results; the compound was inactive in the other large screens. Shown are actives, neighbours in structure and some others; about 5.2% of the full set was active somewhere. Calls follow the shape of the dose curve; as a rule, active = well fitted curve in the direction sought with a large enough effect; inconclusive = small, poorly fitted or top-dose-only effect, or another doubt; inactive = no such curve, though single readings can be large; an effect the other way counts as inactive or inconclusive.

COCCNC(=O)Cn1cc(C(=S)N2CCCCC2)c2ccccc21	none
Cc1nn(C)c(C(=O)NNC(=O)Nc2cccc(C(F)(F)F)c2)c1Cl	none
Fc1ccc(C2=CC(c3ccco3)n3ncnc3N2)cc1 (stereo not drawn)	rTrxR1 inhibitor inconclusive
CCn1c(COc2cccc(C)c2)nnc1SCC(=O)NC1CCCC1	PLK1 PBD block 29.9µM, VDR inh inconclusive
O=C(CCc1ccc(S(=O)(=O)N2CCOCC2)cc1)N/N=C/c1ccc(O)c(O)c1O	Sfp inh 22µM, PLK1 PBD block 11µM
CC(C)c1ccc(NC(=O)CSC2=Nc3ccccc3C3=NC(CC(=O)NCc4ccco4)C(=O)N23)cc1 (stereo not drawn)	none (no result: Sfp inh, PLK1 PBD block)
Cc1ccc2cc(NC(=O)c3ccc(C(C)(C)C)cc3)ccc2n1	Sfp inh 79µM
COc1ccc(NC(=O)Nc2cccs2)cc1OC	Sfp inh 45µM
O=C(C1=C(O)C(=O)N(c2nccs2)C1c1ccccc1)c1cc2ccccc2o1 (stereo not drawn)	Sfp inh 5µM, PLK1 PBD block inconclusive, rTrxR1 inhibitor inconclusive
CCN(CC)CC(=O)c1ccc(-c2ccccc2)cc1	PLK1 PBD block inconclusive, VDR inh 39.8µM, rTrxR1 inhibitor inconclusive
CN(C)c1ccc(C(CNC(=O)COc2ccccc2)N2CCOCC2)cc1 (stereo not drawn)	none (no result: Sfp inh, PLK1 PBD block)
CCNC(=O)C1CCCN(Cc2ccc3ccccc3c2Br)CC1 (stereo not drawn)	none (no result: Sfp inh, IDH1 R132H inh, TrxR1 substrate, VDR inh, rTrxR1 inhibitor)
O=C(NC1CCCC1)C(c1ccccn1)N(C(=O)c1csnn1)C1CC1 (stereo not drawn)	none
CCOC(=O)Cc1c(C)nc2c(-c3ccc(Cl)cc3)cnn2c1C	PLK1 PBD block 19µM
Cc1ccc(C)c(N2CCN(C(c3ccccc3)c3nnc(-c4ccccc4F)o3)CC2)c1 (stereo not drawn)	none (no result: Sfp inh, PLK1 PBD block)
N#Cc1c(SCC(=O)Nc2nc3ccccc3s2)sc2c(O)cc(=O)[nH]c12	PLK1 PBD block 23.8µM (no result: Sfp inh)
O=c1[nH]c(CN2CCN(c3ccccc3)CC2)nc2scc(-c3ccccc3)c12	none
FC(F)(F)c1nnc(-c2ccccc2)nc1Sc1ccc(Cl)cc1	Sfp inh inconclusive, VDR inh 71µM, rTrxR1 inhibitor inconclusive
CC(C)N(CC(=O)Nc1ccc(Cl)cc1C(F)(F)F)C(=O)CCl	rTrxR1 inhibitor 15.8µM
Cc1ccc(S(=O)(=O)c2cc(Nc3ccccc3)ccc2O)cc1	rTrxR1 inhibitor inconclusive (no result: Sfp inh)
CCc1nnc(NC(=O)c2ccc3c(=O)n4c(nc3c2)CCC4)s1	none (no result: Sfp inh, TrxR1 substrate, VDR inh, rTrxR1 inhibitor)
O=C(c1ccc(-c2ccc([N+](=O)[O-])cc2)o1)N1CCN(S(=O)(=O)c2cccs2)CC1	rTrxR1 inhibitor 45µM (no result: Sfp inh)
O=C(O)c1ccc2c(c1)N(Cc1ccccc1)C(=O)c1ccccc1S2=O (stereo not drawn)	PLK1 PBD block 26.7µM
CC1CN(C/C(=N\O)C23CC4CC(CC(C4)C2)C3)CC(C)O1 (stereo not drawn)	none
CCC(C)NC(=O)CS(=O)Cc1nc(-c2ccccc2C)oc1C (stereo not drawn)	PLK1 PBD block inconclusive, rTrxR1 inhibitor 7.1µM
COc1ccc(CNC(=O)CN2C(=O)C(c3ccccc3)Oc3cccnc32)cc1 (stereo not drawn)	none
CCCc1nc(SCC(=O)c2ccc3c(c2)NC(=O)CO3)[nH]c(=O)c1CC	PLK1 PBD block 19µM, VDR inh inconclusive (no result: Sfp inh)
COc1cccc(CN(C)C(=O)c2cc(-c3ccc(F)cc3)nc3ccccc23)c1	Sfp inh 22µM
O=C(CSc1ncccc1C(=O)O)NC12CC3CC(CC(C3)C1)C2	Sfp inh inconclusive
CCOC(=O)c1ccc(N=C2NC(=O)CS2)cc1	none
CN(C)/C=N/c1nc2nccc(-c3ccccc3)n2n1	PLK1 PBD block 26.7µM

Source: PubChem
